FLuc inh = inhibitors of firefly luciferase; purified firefly luciferase, luminescence, 8 min; Potency, µM (highest dose often 57.1 µM), most hits filed as inhibitors; actives 2.2% (n = 72,000); active means well fitted inhibition curve with a large enough effect; further: nearly all actives have a fitted effect of over 40% in size
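Inhibition of light generation by firefly luciferase from ATP and luciferin was profiled with concentration-response curves per sample, ATP held at 10 uM within the enzyme's linear range. Plates were read by luminescence after an 8-minute ambient incubation.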
Bst PK mod = modulators of Bacillus stearothermophilus pyruvate kinase | purified pyruvate kinase, luminescence ATP production; ribose 5-phosphate activator present at AC10 | Potency, µM | actives 1.2% (n = 51,000); in the data active means potency below about 11 µM;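 the screen sought inhibitors and activators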
Hits are given with their value; n = inactive; x = not tested or not shown; ! = not confirmed by another sample; [ ] = dose if it differs, or a comment. Rows were chosen to be rich in hits. Some 2.5% of all compounds tested hit in one or more screens of this group.

SMILES	FLuc inh	Bst PK mod
Cc1c(C(=O)c2cccc3ccccc23)c2cccc3c2n1[C@H](CN1CCOCC1)CO3	n	x
CCCC12CN3CN(C1)CC(CCC)(C3)C2O (stereo not given)	n	n
O=C(c1cc2ccccc2oc1=O)N1CCC2(CC1)OCCO2	n	n
N#C/C(=C\c1ccc(O)c(O)c1)C(N)=S	25.1µM!	x
CC12CN3CC(C)(CN(C1)C3c1ccncc1)C2=O (stereo not given)	n	n
Nc1cccc(N=Cc2c(O)n(Cc3ccc(F)cc3)c(=O)[nH]c2=O)c1	n	n
CCOC(=O)C1C(=O)NC23CCCC2C1c1ccccc1O3 (stereo not given)	n	n
C[C@]12CN(CC[N+](C)(C)C)C[C@]1(C)[C@@H]1CC[C@@H]2O1	n[11.4 µM]	x
O=C(Nc1ccc([As](=O)(O)O)cc1)Nc1cccc(Cl)c1Cl	n[11.4 µM]	x
O=C(O)c1cc[c]([Hg][Cl])cc1	15.8µM	x
CCCCCn1c(N)c(C(=O)NCCN2CCOCC2)c2nc3ccccc3nc21	n	n
NC(=O)c1ccc(C(=O)Nc2ccc([As](=O)(O)O)cc2)cc1	n[11.4 µM]	x
CN1CCN(C(=O)COc2ccc3ccccc3c2Br)CC1	n	n
CCOc1ccc(-c2cc(C(=O)N3CCC4(CC3)OCCO4)c3ccccc3n2)cc1	0.631µM	0.71
O=P1(NCCCl)OCCCN1CCCl (stereo not given)	n	x
N#CC(C#N)=Cc1cc(O)c(O)c(O)c1	n	x
Cc1ccc(C(=O)Nc2nc3ccccc3n2CCN2CCCC2)cc1	12.6µM	x
NNCc1cccc(O)c1	31.6µM	x
CC1(C)CN=C(Nc2nc3ccccc3s2)S1	15.8µM	x
Cn1cnc2cc(NC(=O)c3ccc(Cl)cc3)ccc21	12.6µM	x
CCOC(=O)C1C2c3ccccc3O[C@@]1(C)N=C1SCC(=O)N12 (stereo not given in full)	n	n
